This is an account of results in PubChem BioAssay (NCATS).

The target in test [1] is Lysosomal acid glucosylceramidase (Homo sapiens) (UniProt P04062). The test can be described thus: Glucocerebrosidase-p2 (AID 348; in the data active means potency below about 10 µM; further: potency means the concentration at half of the fitted maximal effect). As to conditions: purified GBA, blue fluorogenic substrate, 40 min. The method, boiled down: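 Compounds titrated from 0.6 nM upwards against 0.2 nM enzyme in pH 5.9 citric acid/KH2PO4, taurocholate, tween-20; blue fluorogenic substrate 80 uM, 40 min room temperature, stopped and read Ex 365/Em 440 for AC50.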
Sequence of Lysosomal acid glucosylceramidase (Homo sapiens) (P04062 whole entry, looked up): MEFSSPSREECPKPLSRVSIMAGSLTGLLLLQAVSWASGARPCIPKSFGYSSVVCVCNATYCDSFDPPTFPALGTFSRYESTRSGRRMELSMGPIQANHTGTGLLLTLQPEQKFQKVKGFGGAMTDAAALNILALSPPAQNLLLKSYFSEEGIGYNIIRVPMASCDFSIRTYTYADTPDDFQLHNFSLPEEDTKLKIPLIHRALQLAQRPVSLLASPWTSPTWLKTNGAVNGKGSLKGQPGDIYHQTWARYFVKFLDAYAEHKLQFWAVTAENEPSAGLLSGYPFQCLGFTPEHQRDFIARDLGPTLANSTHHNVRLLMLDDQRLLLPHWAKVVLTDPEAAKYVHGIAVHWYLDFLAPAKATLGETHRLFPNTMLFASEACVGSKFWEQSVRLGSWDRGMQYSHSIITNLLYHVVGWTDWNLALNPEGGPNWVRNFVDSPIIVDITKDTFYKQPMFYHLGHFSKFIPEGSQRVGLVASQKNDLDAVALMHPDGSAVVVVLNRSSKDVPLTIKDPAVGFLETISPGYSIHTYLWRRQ

For test [2], the target named is Cytochrome P450 1A2 (Homo sapiens) (UniProt P05177). The test can be described thus: p450-cyp1a2 (AID 410; calls by dose curve; further: potency means the concentration at half of the fitted maximal effect;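 on activity change, negative = inhibition: -100% = full effect of reference inhibitor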). To be noted: recombinant CYP1A2, luciferin-ME demethylation, luminescence; series mostly up to 57 µM. The procedure, abridged: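 Inhibition was calculated relative to 57 uM furafylline (full inhibition). The reaction used human CYP1A2 at 20nM with Luciferin-ME at its Km, 100uM, driven by an NADPH-regenerating system for 60 min at room temperature.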
Sequence of Cytochrome P450 1A2 (Homo sapiens) (P05177 whole entry, looked up): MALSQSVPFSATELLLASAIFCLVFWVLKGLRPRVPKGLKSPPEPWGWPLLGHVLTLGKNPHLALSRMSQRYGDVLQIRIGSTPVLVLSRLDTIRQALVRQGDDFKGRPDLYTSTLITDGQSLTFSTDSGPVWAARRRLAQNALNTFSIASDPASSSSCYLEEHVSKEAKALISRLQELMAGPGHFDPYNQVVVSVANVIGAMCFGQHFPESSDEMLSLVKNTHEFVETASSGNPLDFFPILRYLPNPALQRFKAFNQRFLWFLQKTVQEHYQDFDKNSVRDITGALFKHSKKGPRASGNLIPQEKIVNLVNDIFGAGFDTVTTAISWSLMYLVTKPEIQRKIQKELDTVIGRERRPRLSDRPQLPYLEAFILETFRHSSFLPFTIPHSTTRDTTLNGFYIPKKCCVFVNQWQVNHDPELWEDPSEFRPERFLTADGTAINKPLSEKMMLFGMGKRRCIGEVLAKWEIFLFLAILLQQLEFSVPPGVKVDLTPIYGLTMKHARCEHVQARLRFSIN

For test [3], the target named is Glucocorticoid receptor (Homo sapiens) (UniProt P04150). The test can be described thus: GR-GFP Redistribution (AID 450;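 active means compounds whose dose series gives a full or clear partial fitted curve of increased nuclear translocation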; further: potency means the concentration at half of the fitted maximal effect). As to conditions: U2OS GR-GFP nuclear translocation, laser cytometry, 2 h.
Sequence of Glucocorticoid receptor (Homo sapiens) (P04150 whole entry, looked up, the tested form may be a part): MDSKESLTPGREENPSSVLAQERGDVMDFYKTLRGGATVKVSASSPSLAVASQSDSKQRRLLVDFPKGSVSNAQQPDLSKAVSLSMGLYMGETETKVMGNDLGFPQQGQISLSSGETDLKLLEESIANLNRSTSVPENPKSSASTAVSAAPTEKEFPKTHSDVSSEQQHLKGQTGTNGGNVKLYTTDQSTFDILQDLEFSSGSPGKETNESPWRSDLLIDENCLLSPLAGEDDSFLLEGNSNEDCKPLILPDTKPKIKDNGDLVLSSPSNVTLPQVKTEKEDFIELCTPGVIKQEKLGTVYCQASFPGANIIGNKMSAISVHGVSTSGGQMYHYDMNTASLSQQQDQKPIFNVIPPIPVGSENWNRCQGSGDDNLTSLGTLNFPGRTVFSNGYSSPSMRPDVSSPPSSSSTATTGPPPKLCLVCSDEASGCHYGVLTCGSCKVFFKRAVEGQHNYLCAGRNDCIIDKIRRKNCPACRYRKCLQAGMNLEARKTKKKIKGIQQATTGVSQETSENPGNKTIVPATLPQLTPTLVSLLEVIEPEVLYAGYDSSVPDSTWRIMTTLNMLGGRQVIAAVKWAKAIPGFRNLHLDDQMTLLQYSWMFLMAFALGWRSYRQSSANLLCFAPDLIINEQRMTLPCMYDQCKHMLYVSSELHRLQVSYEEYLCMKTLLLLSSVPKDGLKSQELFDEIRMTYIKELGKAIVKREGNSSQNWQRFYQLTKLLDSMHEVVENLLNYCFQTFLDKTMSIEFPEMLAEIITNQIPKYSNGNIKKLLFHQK
Test [4] has the same target. The test can be described thus: GR-EFC Redistribution (AID 451; calls by dose curve; further: potency means the concentration at half of the fitted maximal effect). To be noted: CHO-K1 GR-EFC translocation, beta-gal luminescence, 2 h. The method, boiled down: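 Translocation of GR-ED fusion to nuclear EA restores b-gal, read by luminescence after 1 h room-temperature detection. Engineered CHO-K1 biosensor cells, 1,000/well, exposed 2 h at 37 C to titrations up to 46 uM final.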

Test [5] has as its target Mitogen-activated protein kinase 10 (Mus musculus) (UniProt Q61831). The test can be described thus: JNK3 AlphaScreen Assay (AID 530; active means well fitted curve in either direction with a large enough effect, not every such curve was filed as active;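 further: kinase came from lysate of stimulated human HepG2 cells; signal reports phosphorylation of biotinylated GST-cJun 1-79 at Ser73 with 10 µM ATP; on the % scale 0 is the no-effect control and ±100 the full control effect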). To be noted: JNK3 lysate, c-Jun phosphorylation; series mostly up to 57.1 µM. The procedure, abridged: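 Room-temperature AlphaScreen kinase assay; pre-activated HepG2 lysate as JNK3 source, biotin-GST-cJun(1-79) substrate, 10 uM ATP, compound 15 min preincubation.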
For orientation: In Alpha technology, singlet oxygen from a donor bead excites a nearby acceptor bead.

The target in test [6] is 3',5'-cyclic-AMP phosphodiesterase 4B (Homo sapiens) (UniProt Q07343). The test can be described thus: qHTS Assay for Inhibitors of PDE-IV (AID 607; active means well fitted activation curve with a large enough effect in the main read-out, with a control signal flat, not every such curve was filed as active; further: % of control where 0% means no effect). To be noted: HEK293 ACTOne CNG channel cells, membrane potential fluorescence; series mostly up to 22.9 µM. The procedure, abridged:
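The readout is membrane depolarisation from a cAMP-sensing CNG channel, detected with a potential dye at ex 535/em 590. Cells were HEK293-derived (endogenous PDE-IV) at 1000 cells/well, titrated up to 22.9 uM final.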

Test [7] in a line: qHTS Assay for Lipid Storage Modulators (AID 1519; calls by dose curve). As to conditions: Drosophila S3 cells, BODIPY lipid droplet/cell ratio, laser cytometry, cells loaded with oleic acid; for activity change, negative = inhibition: at 57.5 µM (top of the series). The procedure, abridged:
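Cells seeded at 5,000 per well were treated with compounds over a concentration series and loaded with oleic acid (400 uM, as added). Lipid droplet fluorescence (488 nm excitation, 500-530 nm channel) was read by laser-scanning cytometry and normalized to 20 uM Triacsin C.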
Background: Quantitative high-throughput screening tests each substance at several concentrations.

In test [8] the target is Dual specificity protein kinase CLK4 (Homo sapiens) (UniProt Q9HAZ1). Description: qHTS Assay for Inhibitors of CDC-like Kinase 4 (ADP-Glo Assay) (AID 1771). Further: nearly all actives have a fitted effect of over 70% in size. Further: potency means the concentration at half of the fitted maximal effect. To be noted: recombinant CLK4, ADP-Glo luminescence; series mostly up to 80 µM. The method, boiled down:
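Kinase reaction: Clk4 at 25 nM, RS repeat peptide substrate at 100 uM, ATP at 1 uM, 1 hr, room temperature. Product ADP detected as luciferase signal via ADP-Glo.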

Test [9] deals with Ubiquitin carboxyl-terminal hydrolase 1 (Homo sapiens) (UniProt O94782). The test can be described thus: Inhibitors of USP1/UAF1: Pilot qHTS (AID 504865).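 Further: rhodamine fluorescence freed from ubiquitin-rhodamine substrate followed over time; top concentration of the series differs between compounds; on the % scale 0 is the no-effect control and ±100 the full control effect; nearly all actives have a fitted effect of over 35% in size.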 As to conditions: purified USP1/UAF1, Ub-rhodamine cleavage fluorescence; series mostly up to 54.9 µM. The procedure, abridged: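 USP1/UAF1 complex (1nM) preincubated with compound 15 min at room temperature, then Ub-Rho substrate (150nM final) added. Fluorescence read kinetically at 480/540 nm, 6 reads every 60 seconds. Buffer: 50mM HEPES pH 7.8, 0.5mM EDTA, 0.1 mg/ml BSA, 1mM TCEP, 0.01% Tween-20.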
Sequence of Ubiquitin carboxyl-terminal hydrolase 1 (Homo sapiens) (O94782 whole entry, looked up): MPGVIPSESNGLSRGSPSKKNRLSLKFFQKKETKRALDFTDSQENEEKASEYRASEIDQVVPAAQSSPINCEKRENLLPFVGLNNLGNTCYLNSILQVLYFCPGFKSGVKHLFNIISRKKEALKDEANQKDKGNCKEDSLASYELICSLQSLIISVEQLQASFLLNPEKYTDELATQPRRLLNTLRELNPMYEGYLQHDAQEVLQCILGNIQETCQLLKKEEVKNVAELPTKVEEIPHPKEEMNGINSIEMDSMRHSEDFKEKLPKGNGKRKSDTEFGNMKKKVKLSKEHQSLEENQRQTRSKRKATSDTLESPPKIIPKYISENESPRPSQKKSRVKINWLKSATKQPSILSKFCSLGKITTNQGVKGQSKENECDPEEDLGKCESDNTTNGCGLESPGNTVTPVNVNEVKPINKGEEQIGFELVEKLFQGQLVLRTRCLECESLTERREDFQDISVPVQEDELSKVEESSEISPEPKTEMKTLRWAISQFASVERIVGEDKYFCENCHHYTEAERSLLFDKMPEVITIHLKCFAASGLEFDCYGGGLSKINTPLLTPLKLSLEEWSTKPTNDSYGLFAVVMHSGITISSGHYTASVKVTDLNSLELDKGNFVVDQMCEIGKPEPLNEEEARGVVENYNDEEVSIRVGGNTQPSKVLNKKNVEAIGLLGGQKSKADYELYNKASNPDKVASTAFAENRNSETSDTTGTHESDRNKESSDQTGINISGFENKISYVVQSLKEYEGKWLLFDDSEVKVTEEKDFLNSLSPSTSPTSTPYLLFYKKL

The nature of test [10]: Primary qHTS for small molecule stabilizers of the endoplasmic reticulum resident proteome: Secreted ER Calcium Modulated Protein (SERCaMP) assay (AID 1508630). Further: on the % scale 0 is the no-effect control and ±100 the full control effect. To be noted: SH-SY5Y GLuc-SERCaMP (Gaussia luciferase released on ER calcium loss) secretion, thapsigargin, luminescence; series mostly up to 38.4 µM. The procedure, abridged: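 GLuc-SERCaMP-expressing SH-SY5Y cells, pretreated 16 h with compound, are challenged with thapsigargin to empty ER calcium stores; after 4 h, coelenterazine is added directly to the medium and luminescence is imaged.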

Test [11] is described as follows: AP1 Signaling Pathway (AID 357; active means well fitted curve in either direction with a large enough effect, not every such curve was filed as active; further: on the % scale 0 is the no-effect control and ±100 the full control effect). As to conditions: ME-180 AP-1-bla reporter, EGF-induced, beta-lactamase ratio, 5 h; at 7.69 µM (top of the series) unless noted. The procedure, abridged:
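AP-1-bla ME-180 cells with beta-lactamase reporter under AP-1 response element, stimulated with EC50 EGF; compounds titrated, 5 hours at 37 degrees Celsius. CCF4 read at 460/530 nm ratio; positive and negative modulators judged by AC50.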

The nature of test [12]: NFAT Signaling Pathway (AID 444; active means well fitted curve in either direction with a large enough effect, not every such curve was filed as active;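 further: carbachol stimulus at about its EC50 of 1 µM final; on the % scale 0 is the no-effect control and ±100 the full control effect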). To be noted: Jurkat NFAT-bla M1, carbachol, beta-lactamase ratio, 5 h; at 7.69 µM (top of the series) unless noted. The method, boiled down: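 Read-out: CCF4 FRET ratio (460 nm/530 nm) after 1 h RT dye loading, used for %activity and AC50 from titration series. Cells: Jurkat NFAT-β-lactamase/M1 line, treated with compound plus 1 uM carbachol for 5 h, 37 °C.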

A short description of test [13]: Stat Signaling Pathway (AID 446; active means well fitted curve in either direction with a large enough effect, not every such curve was filed as active). To be noted: ME-180 SIE beta-lactamase reporter, IL-6 stimulated, 5 h; at 7.69 µM (top of the series) unless noted. The procedure, abridged: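 Screening format detects activators and inhibitors alike: ME-180 SIE-bla cells stimulated at 40 pM IL-6 for 5 hrs with compound, then dual-emission beta-lactamase read at 405 nm excitation.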

Test [14] deals with Cytochrome P450 3A4 (Homo sapiens) (UniProt P08684). Description: qHTS Assay for Activators of Cytochrome P450 3A4 (AID 885). Further: nearly all actives have a fitted effect of over 65% in size. To be noted: recombinant CYP3A4, Luciferin-PPXE luminescence, 60 min; series mostly up to 57.1 µM. The procedure, abridged: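 Steps: enzyme/substrate mix dispensed; compound added, 10 min RT; NADPH regeneration solution added, 60 min RT; luciferin detection buffer stops reaction; 20 min later luminescence measured.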
Sequence of Cytochrome P450 3A4 (Homo sapiens) (P08684 whole entry, looked up): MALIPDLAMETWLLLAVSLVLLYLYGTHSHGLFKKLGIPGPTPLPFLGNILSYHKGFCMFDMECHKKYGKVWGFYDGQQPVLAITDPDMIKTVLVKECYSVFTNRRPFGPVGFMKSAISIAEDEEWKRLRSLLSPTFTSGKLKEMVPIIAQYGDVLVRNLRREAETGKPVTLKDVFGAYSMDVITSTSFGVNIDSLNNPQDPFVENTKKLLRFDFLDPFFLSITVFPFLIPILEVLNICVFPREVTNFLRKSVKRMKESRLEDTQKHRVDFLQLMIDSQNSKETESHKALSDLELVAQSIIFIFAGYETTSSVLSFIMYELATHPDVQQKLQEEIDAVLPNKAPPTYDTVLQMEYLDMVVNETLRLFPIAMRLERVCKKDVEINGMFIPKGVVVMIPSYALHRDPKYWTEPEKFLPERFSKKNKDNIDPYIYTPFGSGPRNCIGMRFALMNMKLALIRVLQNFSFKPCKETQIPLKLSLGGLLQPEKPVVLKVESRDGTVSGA

Test [15] deals with Dual specificity protein kinase CLK4 (Homo sapiens) (UniProt Q9HAZ1). The test can be described thus: qHTS Assay for Inhibitors of CDC-like Kinase 4 (ADP-FP Assay) (AID 1795). Further: on the % scale 0 is the no-effect control and ±100 the full control effect; nearly all actives have a fitted effect of over 60% in size. As to conditions: Transcreener ADP fluorescence polarization; series mostly up to 50 µM. The procedure, abridged: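 Recombinant human Clk4 (6.25 nM) phosphorylated RS repeat peptide (100 uM) with 1 uM ATP in Tris pH 7.5/MgCl2/EGTA/DTT/Triton buffer for one hour. ADP was quantified by Transcreener competitive fluorescence polarization against an ADP calibration curve.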
Sequence of Dual specificity protein kinase CLK4 (Homo sapiens) (Q9HAZ1 whole entry, looked up): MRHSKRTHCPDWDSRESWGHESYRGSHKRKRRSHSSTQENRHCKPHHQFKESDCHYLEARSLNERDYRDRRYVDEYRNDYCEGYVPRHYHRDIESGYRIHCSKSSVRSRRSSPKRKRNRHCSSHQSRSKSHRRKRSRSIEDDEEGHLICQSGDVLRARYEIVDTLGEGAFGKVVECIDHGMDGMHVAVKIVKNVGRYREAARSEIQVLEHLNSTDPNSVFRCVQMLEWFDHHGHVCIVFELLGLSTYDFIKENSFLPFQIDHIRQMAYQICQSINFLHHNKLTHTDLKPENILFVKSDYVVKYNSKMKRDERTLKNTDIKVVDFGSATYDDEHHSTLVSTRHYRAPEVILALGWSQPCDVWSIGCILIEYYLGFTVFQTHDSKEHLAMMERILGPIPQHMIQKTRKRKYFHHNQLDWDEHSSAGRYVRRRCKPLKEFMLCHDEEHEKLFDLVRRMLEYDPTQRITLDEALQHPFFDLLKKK

Test [16] addresses Cytochrome P450 3A4 (Homo sapiens) (UniProt P08684). The test can be described thus: qHTS Assay for Inhibitors and Substrates of Cytochrome P450 3A4 (AID 884). Further: potency means the concentration at half of the fitted maximal effect; nearly all actives have a fitted effect of over 50% in size. To be noted: recombinant CYP3A4, Luciferin-PPXE luminescence; series mostly up to 57.1 µM. The method, boiled down:
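20 nM human CYP3A4 with 25 uM Luciferin-PPXE (at KM) in 200 mM KPO4, preincubated 10 min with compound; NADPH regeneration started a 60 min RT reaction. Luciferin detected by luminescence, normalized to 57 uM ketoconazole as full inhibition.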

A short description of test [17]: qHTS Assay for Identification of Small Molecule Agonists for Hypoxia Response Element Signaling Pathway (AID 914; active means well fitted activation curve with a large enough effect in the signal ratio, with a control signal flat, not every such curve was filed as active; the % refers to the signal ratio; further: % of control where 0% means no effect). As to conditions: ME-180 (cervical carcinoma) HRE-bla reporter, beta-lactamase ratio, CoCl2, 17 h; activation: stronger effect = higher value. The method, boiled down:
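Cells were plated overnight, pin-dosed with compound in a titration series, co-stimulated with EC50 CoCl2 and incubated 17 hours at 37 degrees Celsius. CCF4 substrate was then loaded, and AC50 values came from the 460nm/530nm ratio.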

Setting [18] is: measured here: cell count channel max response.
The mark [19] stands for this setting: measured here: lipid channel max response.

Each structure is given as a SMILES string. Results filed as inconclusive are left out. Calls of active or inactive are those of the source. Unless noted, the call rests on the fitted dose curve; in most records, active means well fitted curve in the direction sought with a large enough effect; inconclusive means small, poorly fitted or top-dose-only effect, or another doubt; inactive means no such curve, though single readings can be large; an effect the other way counts as inactive or inconclusive.

Sequence of 3',5'-cyclic-AMP phosphodiesterase 4B (Homo sapiens) (Q07343 whole entry, looked up): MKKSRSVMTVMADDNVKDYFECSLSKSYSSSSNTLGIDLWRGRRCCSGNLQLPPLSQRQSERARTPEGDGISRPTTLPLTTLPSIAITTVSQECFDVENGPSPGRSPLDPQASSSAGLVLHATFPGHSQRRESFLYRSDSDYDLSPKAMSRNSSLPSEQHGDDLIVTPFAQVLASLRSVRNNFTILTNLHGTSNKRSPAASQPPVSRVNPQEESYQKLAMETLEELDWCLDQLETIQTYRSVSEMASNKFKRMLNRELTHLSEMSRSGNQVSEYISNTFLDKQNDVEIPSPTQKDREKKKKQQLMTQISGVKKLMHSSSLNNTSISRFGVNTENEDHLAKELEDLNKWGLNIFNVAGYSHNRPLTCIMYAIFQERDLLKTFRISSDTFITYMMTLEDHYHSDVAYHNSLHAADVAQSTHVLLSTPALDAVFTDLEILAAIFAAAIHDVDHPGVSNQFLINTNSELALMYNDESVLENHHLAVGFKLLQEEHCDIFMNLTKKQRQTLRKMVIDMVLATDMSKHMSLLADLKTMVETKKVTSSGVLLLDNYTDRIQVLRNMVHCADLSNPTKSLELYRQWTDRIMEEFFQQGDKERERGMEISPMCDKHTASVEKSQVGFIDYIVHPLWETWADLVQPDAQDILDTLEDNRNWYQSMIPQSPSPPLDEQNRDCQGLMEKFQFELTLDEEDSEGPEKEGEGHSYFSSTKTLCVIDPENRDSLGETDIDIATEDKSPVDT

Turning to `O=c1c(-c2ccc(Cl)cc2)nc2cnc(N3CCOCC3)nc2n1-c1ccccc1`, the Potency in [1] is > 11.4 µM (inactive); in test [2] it was 2 µM (active); in test [3], > 9.22 µM (inactive); in [4] it was > 46 µM (inactive). The molecule was classed as inactive in test [5]. For the same molecule, the Potency entry in [6], in test [8], in test [9] and in test [10] was “inactive” throughout. Moreover, the activity change, negative = inhibition in test [7] is -3% (inactive). For the same molecule, the max response came to 25.3% in [7] (setting [18]) and 19.1% in test [7] (setting [19]).

With `COc1ccc(CNc2cc(-c3ccoc3)ncn2)c(OC)c1`, the Potency in test [1] is > 11.4 µM (inactive); in [2] it was 15.8 µM (active); in test [3] it was > 46 µM (inactive); in test [4] it was > 46 µM (inactive). Further, the results for the activity change, negative = inhibition in [11], in test [12] and in [7] were -15.9% (inactive), 0.143% (inactive) and 8.38% (inactive), respectively. Also, the activity, negative = inhibition in [13] is 19.9% (inactive). Further, the result in test [5] was inactive. Further, the Potency entry in test [6], in test [14], in test [15] and in test [10] was “inactive” throughout. Moreover, the max response in test [7] (setting [18]) worked out at 31.5%; in test [7] (setting [19]) it was 38.7%.

`CN1CCN(c2ncnc3ccc(-c4ccc(C(=O)N(C)C)cc4)cc23)CC1`: the Potency in test [1] is > 11.4 µM (inactive); in test [3], > 46 µM (inactive); in test [4], > 46 µM (inactive). Moreover, the activity change, negative = inhibition in [11] is -10.8% (inactive); in test [12], 1.97% (inactive); in test [7], 2.73% (inactive). The Potency result in [2], in test [6], in test [14], in test [15], in test [9] and in test [10] was “inactive” each time. Besides, the activity, negative = inhibition in [13] is -6.95% (inactive). Further, the result in test [5] was inactive. The max response in [7] (setting [18]) was 23.5%; in test [7] (setting [19]), 25.5%.

For the molecule `Fc1ccc(Nc2ncncc2-c2ccoc2)cc1`, the Potency in test [1] was > 11.4 µM (inactive); in [2], 0.316 µM (active); in [3], > 46 µM (inactive); in [4], > 46 µM (inactive); in test [16], 0.501 µM (active); in test [8], 10 µM (active). Moreover, the values for the activity change, negative = inhibition in [11], in [12] and in [7] were -7.98% (inactive), 2.9% (inactive) and 4.26% (inactive), respectively. In addition, the activity, negative = inhibition in test [13] was 4.97% (inactive). Also, in [5], the outcome was inactive. The Potency entry in test [14], in test [9] and in test [10] was “inactive” each time. Besides, the max response in test [7] (setting [18]) was 9.18%; in test [7] (setting [19]), 12.6%.

In the case of `Cc1noc(C)c1-c1cncnc1NCc1ccccc1`, the activity change, negative = inhibition in test [11] was -6.64% (inactive); in [12], 0.549% (inactive); in test [7] it was 6.38% (inactive). The figures for the Potency in [2], in [3] and in test [4] were 25.1 µM (active), > 46 µM (inactive) and > 46 µM (inactive), respectively. Further, in [13], the activity, negative = inhibition was -5.87% (inactive). Also, in test [5], the outcome was inactive. In addition, the Potency result in [6], in [14], in [8], in test [15], in test [9] and in test [10] was “inactive” throughout. For the same molecule, the activation in test [17] was 4.46% (inactive). For the same molecule, the max response in test [7] (setting [18]) came out at 0.495%; in test [7] (setting [19]), 15.9%.
